These results are taken from PubChem BioAssay (EPA / NIEHS).

Structures are written as SMILES. Activity calls are given as the source filed them. Rule for the calls: active = hit-call score of the fitted dose curve at least 0.9, where 1 is the maximum; inactive = score below 0.9.

The nature of experiment [1]: APR_HepG2_NuclearSize_72hr: Apredica 72-hour HepG2 Assay for Nuclear Size (AID 2282925). To be noted: high-content imaging, actives raise or lower the signal. The essentials: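 Compounds (0.39–200 uM, final DMSO 0.5%) were applied to HepG2 for 72 hr. Cells were then formaldehyde-fixed, permeabilized and labelled with Hoechst 33342. Nuclear diameter was quantified from six images per well.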

Experiment [2] is described as follows: ATG_CRE_CIS: Attagene CIS-FACTORIAL HepG2 Assay for human cAMP Responsive Element (CRE) binding protein 3 (AID 2282926). To be noted: HepG2 CRE cis-reporter, Attagene multiplexed mRNA; actives raise or lower the signal. The essentials:
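Capillary electrophoresis of 6-FAM-labelled, HpaI-digested PCR products quantified reporter transcripts. These came from HepG2 transiently transfected with cis-element reporters and exposed to test chemicals for 24 hours, with DMSO defining baseline activity.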

Experiment [3] has as its target CCAAT/enhancer-binding protein beta (Homo sapiens) (UniProt P17676). Put plainly: ATG_C_EBP_CIS: Attagene CIS-FACTORIAL HepG2 Assay for human CCAAT/Enhancer Binding Protein (C/EBP) beta (AID 2282927). To be noted: HepG2 Attagene cis-factorial transcription factor reporter; actives raise or lower the signal. The essentials: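 Chemical-treated HepG2 cells (24 h) bearing cis-regulated reporter constructs were processed for total RNA, then reverse transcription, PCR amplification, fluorescent primer extension and fragment analysis; gain- and loss-of-signal were fitted against DMSO.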

A short description of experiment [4]: ATG_CMV_CIS: Attagene CIS-FACTORIAL HepG2 Assay for human CMV (Internal Marker) (AID 2282928).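 Note: endpoint acts as a background internal control marker rather than a target.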 As to conditions: HepG2 CMV promoter reporter, transcription factor profiling; actives raise or lower the signal. The essentials:
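Readout: fluorescent reporter cDNA fragments separated by capillary electrophoresis after RT-PCR and HpaI cut. Cells: HepG2 carrying transfected cis-promoter reporter constructs, dosed 24 h. Endpoint serves as background internal-marker control, fit bidirectionally versus DMSO.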

Experiment [5] in a line: ATG_DR4_LXR_CIS: Attagene CIS-FACTORIAL HepG2 Assay for human Liver X Receptor (LXR), DR4 submotif (AID 2282929). To be noted: HepG2 Attagene DR4 cis-reporter, mRNA transcription; actives raise or lower the signal. The essentials:
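HepG2, transient MRTU transfection, cis-element (DR4) promoter; 24 h compound exposure; total RNA → oligo(dT) RT → PCR → 6-FAM primer extension → HpaI cut → CE. Gain/loss vs DMSO, bidirectional fit.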

Experiment [6] deals with Aryl hydrocarbon receptor (Homo sapiens) (UniProt P35869). The experiment can be described thus: ATG_Ahr_CIS: Attagene CIS-FACTORIAL HepG2 Assay for human Aryl Hydrocarbon Receptor (Ahr) (AID 2282930). To be noted: HepG2 AhR cis-factorial reporter transcription; actives raise or lower the signal. The essentials:
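Following 24 h of chemical dosing, transfected HepG2 liver cells with cis-driven reporter units were lysed for RNA; reporter mRNA was quantified via RT-PCR and capillary electrophoresis, and responses fitted bidirectionally from DMSO.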

Experiment [7] in a line: ATG_AP_2_CIS: Attagene CIS-FACTORIAL HepG2 Assay for human Activator Protein 2 (AP-2) (AID 2282932). To be noted: HepG2 AP-2 cis-reporter, Attagene transcription factor profiling; actives raise or lower the signal. The essentials:
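Assay in transfected HepG2 with promoter-regulated reporters, 24 h incubation after dosing. Signal is reporter mRNA fluorescence (RT-PCR, capillary electrophoresis), analysed for both increases and decreases relative to DMSO controls.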

Experiment [8] can be described thus: ATG_BRE_CIS: Attagene CIS-FACTORIAL HepG2 Assay for human Bone Morphogenetic Protein (BMP) Response Element (BRE) (AID 2282933). As to conditions: HepG2 BMP response element reporter, Attagene transcription factor profiling; actives raise or lower the signal. The essentials: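 Endogenous transcription factor activity read in transiently transfected HepG2 cells after 24 h chemical exposure. Bidirectional curve fitting against DMSO; readout is reporter transcript level by RT-PCR with capillary electrophoresis of labelled products.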

For experiment [9], the target named is Retinoic acid receptor alpha (Homo sapiens) (UniProt P10276). Put plainly: ATG_DR5_RAR_CIS: Attagene CIS-FACTORIAL HepG2 Assay for human Retinoic Acid Receptor Alpha (RARE), DR5 submotif (AID 2282934). As to conditions: HepG2 Attagene cis-factorial RARE DR5 reporter, mRNA; actives raise or lower the signal. The essentials:
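Transfected HepG2 reporter cells are exposed to chemicals for 24 h. Then RNA is extracted and the DR5 element reporter transcript is measured by RT-PCR and capillary electrophoresis, with bidirectional curve fitting relative to DMSO.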

The target of experiment [10] is Transcription factor E2F1 (Homo sapiens) (UniProt Q01094). Put plainly: ATG_E2F_CIS: Attagene CIS-FACTORIAL HepG2 Assay for human E2F Transcription Factor 1 (AID 2282935). To be noted: HepG2 Attagene cis-reporter, E2F reporter RNA transcripts; actives raise or lower the signal. The essentials: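 In this cis-factorial format, endogenous factor activity drives transfected reporters in HepG2; transcripts collected at 24 h are quantified by fluorescence after RT-PCR and capillary separation.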

Experiment [11] in a line: ATG_E_Box_CIS: Attagene CIS-FACTORIAL HepG2 Assay for human Enhancer Box (E-box) (AID 2282936). To be noted: HepG2 E-box cis-reporter transcription, actives raise or lower the signal. The essentials:
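Measured 24 h post-dosing in HepG2 cells transfected with multiple cis-regulated reporter units, signal being reporter mRNA induction detected by fluorescent RT-PCR with capillary electrophoresis; gain or loss fitted against DMSO.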

A short description of experiment [12]: ATG_M_61_CIS: Attagene CIS-FACTORIAL HepG2 Assay for M61 Transcription Factor (Internal Marker) (AID 2282937). To be noted: HepG2 Attagene CIS-FACTORIAL M61 internal marker reporter; actives raise or lower the signal. The essentials:
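Human liver HepG2, transient MRTU transfection (cis promoter elements), 24 h compound. Total RNA → oligo(dT) RT → PCR → FAM label → HpaI → CE. Internal background marker; bidirectional fitting, DMSO = baseline.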

The nature of experiment [13]: ATG_EGR_CIS: Attagene CIS-FACTORIAL HepG2 Assay for human Early Growth Response 1 (EGR1) (AID 2282938). As to conditions: HepG2 Attagene CIS-FACTORIAL EGR reporter mRNA; actives raise or lower the signal. The essentials:
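Transient transfection of human HepG2 with multiple cis-regulated reporter units, chemical exposure 24 h, total RNA isolated. Reverse transcription, PCR, fluorescent labelling and capillary electrophoresis quantify reporter transcripts; activity fitted bidirectionally against DMSO.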

The nature of experiment [14]: ATG_M_19_CIS: Attagene CIS-FACTORIAL HepG2 Assay for M19 Transcription Factor (Internal Marker) (AID 2282939). As to conditions: HepG2 Attagene CIS-FACTORIAL M19 internal marker reporter; actives raise or lower the signal. The essentials:
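Internal marker readout, fitted in both directions against DMSO, from HepG2 cells carrying transfected cis-element reporter constructs; RT-PCR and capillary electrophoresis of reporter mRNA after 24 h exposure.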

Experiment [15] can be described thus: ATG_ERE_CIS: Attagene CIS-FACTORIAL HepG2 Assay for Estrogen Response Element (ERE) (AID 2282940). As to conditions: HepG2 ERE cis-reporter, Attagene RNA transcript; actives raise or lower the signal. The essentials: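 After 24 h compound treatment, RNA from transfected HepG2 cells was reverse-transcribed, reporter cDNA PCR-amplified, FAM-labelled, HpaI-cut and resolved by capillary electrophoresis. ERE-driven cis reporter transcripts reflect endogenous factors; gain or loss scored against DMSO.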

Experiment [16] can be described thus: ATG_Ets_CIS: Attagene CIS-FACTORIAL HepG2 Assay for human Erythroblast Transformation Specific (ETS) (AID 2282941). To be noted: HepG2 ETS cis-reporter transcription, actives raise or lower the signal. The essentials:
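RT-PCR/capillary electrophoresis fluorescence read-out of reporter mRNA; HepG2 transient multi-reporter transfection; 24 h compound exposure; gain or loss of signal fitted bidirectionally relative to DMSO.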

Experiment [17] concerns the target Hepatocyte nuclear factor 3-beta (Homo sapiens) (UniProt Q9Y261). The experiment can be described thus: ATG_FoxA2_CIS: Attagene CIS-FACTORIAL HepG2 Assay for human Forkhead box A2 (FOXA2) (AID 2282942). To be noted: HepG2 cis-reporter transcription factor activity, 24 h; actives raise or lower the signal. The essentials:
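Transient MRTU transfection of HepG2 liver cells; 24 h treatment; total RNA → oligo(dT) RT → PCR → FAM primer extension → HpaI cut → CE. Bidirectional fit vs DMSO.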

A short description of experiment [18]: ATG_GATA_CIS: Attagene CIS-FACTORIAL HepG2 Assay for human GATA Binding Protein (AID 2282944). To be noted: HepG2 GATA cis-element reporter, Attagene multiplex mRNA; actives raise or lower the signal. The essentials:
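Reporter transcripts from a GATA cis-regulated unit, among multiplexed reporters in transfected HepG2 cells, were measured by RT-PCR with capillary electrophoresis after 24 h dosing. Induction or loss scored relative to DMSO.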

A short description of experiment [19]: ATG_FoxO_CIS: Attagene CIS-FACTORIAL HepG2 Assay for human Forkhead box O (FoxO) (AID 2282943). To be noted: HepG2 Attagene cis-reporter, FoxO element, mRNA; actives raise or lower the signal. The essentials:
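24 h chemical exposure, HepG2 with transient cis-MRTU transfection. RNA extraction, oligo(dT) RT, reporter-specific PCR, primer-extension labelling, HpaI digestion, CE fragment analysis; bidirectional fit, DMSO baseline.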

Transcription factor E2F1 (Homo sapiens), sequence (Q01094 whole entry, looked up): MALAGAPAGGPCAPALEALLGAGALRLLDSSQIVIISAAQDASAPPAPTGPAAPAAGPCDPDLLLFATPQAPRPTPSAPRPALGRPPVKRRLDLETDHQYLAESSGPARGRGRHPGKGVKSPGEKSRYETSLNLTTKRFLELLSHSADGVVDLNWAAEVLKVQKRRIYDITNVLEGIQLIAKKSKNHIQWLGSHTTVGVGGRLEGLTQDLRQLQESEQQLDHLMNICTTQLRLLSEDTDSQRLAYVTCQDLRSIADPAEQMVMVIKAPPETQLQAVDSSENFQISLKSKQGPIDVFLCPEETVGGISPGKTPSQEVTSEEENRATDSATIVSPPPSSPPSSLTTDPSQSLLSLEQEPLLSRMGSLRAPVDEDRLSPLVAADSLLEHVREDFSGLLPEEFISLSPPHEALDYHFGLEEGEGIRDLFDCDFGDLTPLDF
Hepatocyte nuclear factor 3-beta (Homo sapiens), sequence (Q9Y261 whole entry, looked up): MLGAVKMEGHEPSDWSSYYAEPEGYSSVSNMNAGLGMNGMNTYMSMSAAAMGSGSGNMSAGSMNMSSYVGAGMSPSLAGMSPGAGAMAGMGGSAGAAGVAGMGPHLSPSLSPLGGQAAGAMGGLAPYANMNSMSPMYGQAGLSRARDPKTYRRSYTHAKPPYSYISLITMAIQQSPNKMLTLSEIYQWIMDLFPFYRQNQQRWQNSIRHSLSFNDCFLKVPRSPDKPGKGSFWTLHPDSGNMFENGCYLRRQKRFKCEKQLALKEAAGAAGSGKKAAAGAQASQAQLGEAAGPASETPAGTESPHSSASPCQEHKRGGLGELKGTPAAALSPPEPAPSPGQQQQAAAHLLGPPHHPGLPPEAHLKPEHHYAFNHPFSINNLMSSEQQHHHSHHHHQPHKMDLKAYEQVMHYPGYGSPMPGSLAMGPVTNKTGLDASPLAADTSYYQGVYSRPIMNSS
Aryl hydrocarbon receptor (Homo sapiens), sequence (P35869 whole entry, looked up): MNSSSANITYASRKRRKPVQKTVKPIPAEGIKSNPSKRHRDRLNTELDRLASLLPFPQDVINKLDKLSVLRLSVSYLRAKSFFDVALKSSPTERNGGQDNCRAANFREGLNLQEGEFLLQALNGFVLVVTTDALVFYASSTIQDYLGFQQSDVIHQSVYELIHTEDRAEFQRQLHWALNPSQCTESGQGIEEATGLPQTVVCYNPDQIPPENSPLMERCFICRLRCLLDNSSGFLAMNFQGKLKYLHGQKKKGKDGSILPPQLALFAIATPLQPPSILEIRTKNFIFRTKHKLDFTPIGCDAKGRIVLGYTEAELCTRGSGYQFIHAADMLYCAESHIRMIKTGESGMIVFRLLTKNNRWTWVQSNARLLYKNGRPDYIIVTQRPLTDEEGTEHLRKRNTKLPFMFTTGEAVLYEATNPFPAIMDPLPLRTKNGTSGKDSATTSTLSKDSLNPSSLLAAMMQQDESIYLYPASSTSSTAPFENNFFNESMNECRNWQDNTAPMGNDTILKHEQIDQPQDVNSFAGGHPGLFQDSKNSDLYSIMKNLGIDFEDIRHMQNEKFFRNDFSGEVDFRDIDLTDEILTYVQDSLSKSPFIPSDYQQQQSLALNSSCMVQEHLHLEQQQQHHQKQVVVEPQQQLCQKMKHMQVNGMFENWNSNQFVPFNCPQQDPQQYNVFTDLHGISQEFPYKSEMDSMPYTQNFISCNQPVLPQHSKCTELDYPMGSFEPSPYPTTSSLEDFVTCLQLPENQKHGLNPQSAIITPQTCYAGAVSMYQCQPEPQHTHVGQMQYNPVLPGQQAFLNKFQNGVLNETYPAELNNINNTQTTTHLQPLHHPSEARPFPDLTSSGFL
Retinoic acid receptor alpha (Homo sapiens), sequence (P10276 whole entry, looked up): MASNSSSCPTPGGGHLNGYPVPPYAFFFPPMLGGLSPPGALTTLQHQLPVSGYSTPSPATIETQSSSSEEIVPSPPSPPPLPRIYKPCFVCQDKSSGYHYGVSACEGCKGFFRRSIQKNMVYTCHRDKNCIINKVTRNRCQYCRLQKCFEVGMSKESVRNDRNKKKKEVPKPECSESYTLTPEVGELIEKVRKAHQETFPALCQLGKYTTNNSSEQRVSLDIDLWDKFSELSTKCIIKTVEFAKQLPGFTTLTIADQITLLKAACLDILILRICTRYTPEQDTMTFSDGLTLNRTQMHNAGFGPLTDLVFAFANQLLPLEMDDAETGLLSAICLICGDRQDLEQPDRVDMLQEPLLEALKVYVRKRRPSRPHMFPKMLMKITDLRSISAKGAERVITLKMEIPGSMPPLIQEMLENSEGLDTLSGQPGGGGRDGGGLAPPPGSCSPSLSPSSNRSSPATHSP
CCAAT/enhancer-binding protein beta (Homo sapiens), sequence (P17676 whole entry, looked up, the tested form may be a part): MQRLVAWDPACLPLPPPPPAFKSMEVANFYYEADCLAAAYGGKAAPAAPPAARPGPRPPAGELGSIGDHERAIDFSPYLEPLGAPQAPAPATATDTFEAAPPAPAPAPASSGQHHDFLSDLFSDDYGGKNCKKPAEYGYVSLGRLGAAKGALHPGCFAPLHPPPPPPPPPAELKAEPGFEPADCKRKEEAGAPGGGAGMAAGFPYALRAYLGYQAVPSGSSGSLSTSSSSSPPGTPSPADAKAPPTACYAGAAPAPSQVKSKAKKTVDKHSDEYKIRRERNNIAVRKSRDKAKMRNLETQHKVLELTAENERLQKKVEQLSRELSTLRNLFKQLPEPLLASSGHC

In the case of `CCOc1cc(Oc2ccc(C(F)(F)F)cc2Cl)ccc1[N+](=O)[O-]`, the call in [1], in experiment [2], in experiment [6], in experiment [7], in experiment [9] and in experiment [10] was inactive. The result in [11], in experiment [12], in [13], in experiment [14], in experiment [16] and in experiment [17] was inactive. In addition, the compound was called inactive in experiment [18]. In addition, the AC50 is 23.6 µM (active) in experiment [3]; 13.6 µM (active) in experiment [4]; 33.1 µM (active) in experiment [5]; 16.6 µM (active) in experiment [8]; 13.1 µM (active) in experiment [15].
As for `O=C(O)COc1nc(Cl)c(Cl)cc1Cl`, the outcome in experiment [1], in experiment [2], in experiment [3], in experiment [4], in experiment [5] and in [6] was inactive. The outcome in experiment [7], in [8], in experiment [9], in experiment [10], in experiment [11] and in experiment [12] was inactive. The result in experiment [13], in [14], in experiment [15], in experiment [16], in experiment [17] and in experiment [19] was inactive. Moreover, the outcome in experiment [18] was inactive.
For `COC(=O)C=C(C)OP(=O)(OC)OC`, the compound was called inactive in experiment [1], in experiment [2], in experiment [3], in experiment [4], in experiment [5] and in [6]. Further, the compound was classed as inactive in [7], in experiment [8], in [9], in experiment [10], in experiment [11] and in experiment [12]. The result in experiment [13], in experiment [14], in experiment [15], in experiment [16], in [17] and in experiment [18] was inactive.
For the compound `COP(=S)(OC)Oc1nc(Cl)c(Cl)cc1Cl`, the outcome in experiment [1], in experiment [2], in experiment [3], in [4], in experiment [6] and in [7] was inactive. In addition, the call in experiment [8], in experiment [9], in experiment [10], in experiment [11], in experiment [12] and in experiment [13] was inactive. Further, the result in experiment [14], in [16], in experiment [17] and in experiment [18] was inactive. Besides, the half-maximal activity concentration (AC50) in experiment [5] is 85.1 µM (active); in [15], 33.5 µM (active).

By AC50 is commonly meant the concentration at which the activity in the assay is half-maximal.
